Laboratory results from PubChem BioAssay (NCATS).
Results filed as inconclusive are left out. The source made the active and inactive calls. The call rests on the fitted dose curve; in most records, active means well fitted activation curve with a large enough effect; inconclusive means small, poorly fitted or top-dose-only effect; inactive means no such curve, though single readings can be large or run the other way.

biological target: Arylsulfatase A (Homo sapiens) (UniProt P15289); experiment: qHTS screen for enhancers of Arylsulfatase A (ASA1): LOPAC Validation Assay (AID 720538); details: ASA enzyme activity, LOPAC qHTS enhancer assay; series mostly up to 57.5 µM; activity change, positive = activation: at the top concentration; on activity change, positive = activation: 0% is about no effect
Sequence (P15289 whole entry, looked up): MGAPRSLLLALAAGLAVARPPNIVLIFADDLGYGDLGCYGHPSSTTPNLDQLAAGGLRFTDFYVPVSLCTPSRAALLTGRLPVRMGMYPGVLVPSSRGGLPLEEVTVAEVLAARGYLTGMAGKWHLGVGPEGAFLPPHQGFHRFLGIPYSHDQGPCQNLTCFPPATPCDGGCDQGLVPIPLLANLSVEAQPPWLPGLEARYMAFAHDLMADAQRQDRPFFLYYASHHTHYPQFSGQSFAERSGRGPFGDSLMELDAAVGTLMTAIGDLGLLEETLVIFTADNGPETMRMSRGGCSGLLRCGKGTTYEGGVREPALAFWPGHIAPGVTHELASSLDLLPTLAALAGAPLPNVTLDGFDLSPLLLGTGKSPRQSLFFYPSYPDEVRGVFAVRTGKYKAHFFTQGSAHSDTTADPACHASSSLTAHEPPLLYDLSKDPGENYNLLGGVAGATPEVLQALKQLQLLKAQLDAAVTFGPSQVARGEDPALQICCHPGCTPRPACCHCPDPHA
Outline: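 SV40-transformed fibroblasts from an MLD patient (ASA-I179S) were treated with compound for 48 h at 37 C. They were then lysed with 0.5 mM pNCS substrate (final) for 14 h at room temperature and stopped with NaOH; signal read by fluorescence (Ex 525/Em 598 nm), with increase denoting enhanced activity.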

SMILES | activity change, positive = activation | outcome
NC(=O)N1c2ccccc2C=Cc2ccccc21 | -15.3% (inactive) | –
CCCOc1ccccc1-c1nc2n[nH]nc2c(=O)[nH]1 | 11.1% (inactive) | –
O=C(O)CP(=O)(O)O | – | inactive
C[N+](C)(C)CCOC(=O)CCC(=O)OCC[N+](C)(C)C | 19.9% (inactive) | –
Cc1ccc(Cl)c(Nc2ccccc2C(=O)O)c1Cl | – | inactive
C[C@]12CCC(=O)C=C1CC[C@@H]1[C@@H]2C(=O)C[C@@]2(C)[C@H]1CC[C@]2(O)C(=O)CO | -4.74% (inactive) | –
NC(Cc1ccc(Cl)cc1)C(=O)O (stereo not drawn) | – | inactive; inhibitor; fitted 5.3582 uM
Cc1ccc(=O)n(-c2ccccc2)c1 | -13.6% (inactive) | –
NC(N)=NC(=O)Cc1c(Cl)cccc1Cl | 10.6% (inactive) | –
CCNC(=O)N1CCN(CCCC(c2ccc(F)cc2)c2ccc(F)cc2)CC1 | – | inactive
COCCCC/C(=N\OCCN)c1ccc(C(F)(F)F)cc1 | -62.9% (inactive) | –
CCN(CC)CCNC(=O)c1cc(S(C)(=O)=O)ccc1OC | -62.5% (inactive) | –
Cc1nnc(SCC2=C(C(=O)O)N3C(=O)[C@@H](NC(=O)Cn4cnnn4)[C@H]3SC2)s1 | 17.7% (inactive) | –
CCN(Cc1ccncc1)C(=O)C(CO)c1ccccc1 (stereo not drawn) | -98.7% (inactive) | –
O=C(CCCN1CCC(O)(c2cccc(C(F)(F)F)c2)CC1)c1ccc(F)cc1 | -21.6% (inactive) | –
c1cnc(N2CCN(Cc3ccc4c(c3)OCO4)CC2)nc1 | -25.3% (inactive) | –
CO[C@@]1(NC(=O)CSCC#N)C(=O)N2C(C(=O)O)=C(CSc3nnnn3C)CS[C@@H]21 | -22.9% (inactive) | –

SMILES | activity change, positive = activation | outcome
CC(C)[N+](C)(CCOC(=O)C1c2ccccc2Oc2ccccc21)C(C)C | -26.6% (inactive) | –
COc1ccc(CCN(C)CCCC(C#N)(c2cc(OC)c(OC)c(OC)c2)C(C)C)cc1OC (stereo not drawn) | – | inactive; inhibitor; fitted 4.2562 uM
CN(C)CCN(Cc1cccs1)c1ccccn1 | 5.37% (inactive) | –
CCN(CC)CC(=O)Nc1c(C)cccc1C | 10.4% (inactive) | –
CC1=NS(=O)(=O)c2cc(Cl)ccc2N1 | -0.953% (inactive) | –
CC(=O)OC(C)C[N+](C)(C)C (stereo not drawn) | 18.1% (inactive) | –
O=C(O)CCCCCCCC(=O)O | -37.3% (inactive) | –
CCOC(=O)C1=C(C)NC(C)=C(C(=O)OC)C1c1cccc([N+](=O)[O-])c1 (stereo not drawn) | – | inactive
C[N+](C)(C)CCOC(N)=O | – | inactive; inhibitor; fitted 3.0131 uM
C[C@]12C=CC(=O)C=C1CC[C@H]1[C@@H]3C[C@@H](O)[C@](O)(C(=O)CO)[C@@]3(C)C[C@H](O)[C@@]12F | -19.5% (inactive) | –
CN1CCN(C2=Nc3ccccc3Oc3ccc(Cl)cc32)CC1 | -2.06% (inactive) | –
COCCOC(=O)C1=C(C)NC(C)=C(C(=O)OC(C)C)C1c1cccc([N+](=O)[O-])c1 (stereo not drawn) | – | inactive; inhibitor; fitted 0.4775 uM
CN(C)CC/C=C1\c2ccccc2COc2ccccc21 | – | inactive
C(=C\c1ccccc1)/CN1CCN(C(c2ccccc2)c2ccccc2)CC1 | -10.3% (inactive) | –
Cc1cccc(C)c1NC(=O)C(C)N (stereo not drawn) | -24% (inactive) | –
COc1cc(C(=O)OCCCN2CCCN(CCCOC(=O)c3cc(OC)c(OC)c(OC)c3)CC2)cc(OC)c1OC | 10.1% (inactive) | –
